The text below walks through data of PubChem BioAssay (NCI).

Holding throughout (test): NCI-60 one-dose screen, 48 h (100 = growth as untreated, 0 = no growth, -100 = all killed)
Common to all, as to conditions: 10 µM unless noted

In test [1] the test system is HOP-62 NSCLC.
In test [2] the test system is NCI-H460 lung.
The test system of test [3] is A549/ATCC NSCLC.
Test [4] has as its system 786-0 renal.
Test [5] deals with DU-145 prostate.
The test system of test [6] is MALME-3M melanoma.
The test system of test [7] is RXF 393 renal.
For test [8], the system named is SF-295 CNS.
The test system of test [9] is UACC-257 melanoma.
For test [10], the system named is M14 melanoma.
The test system of test [11] is SNB-19 CNS.
Test [12] concerns SK-MEL-2 melanoma.
In test [13] the test system is UO-31 renal.
Test [14] concerns HL-60(TB) leukemia.
For test [15], the system named is OVCAR-5 ovarian.
Test [16] relates to OVCAR-4 ovarian.
Test [17] has as its system T-47D breast.
Test [18] concerns HCC-2998 colon.
For test [19], the system named is A498 renal.
The subject of test [20] is RPMI-8226 leukemia.

The panel holds about 83,000 compounds, 20% with a hit somewhere; the sample as a whole holds those more often.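 The test compound was applied at a single concentration to cells in 96-well plates for 48 hours, and percent growth was recorded.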 Unmarked numbers belong to inactive results. Calls of active or inactive are those of the source. Rule for the calls: active = growth percent below 10; inactive = the rest.

As for `COc1ccc(-c2ccc(OC)c(OC)c2OC)cc1`, the growth in test [1] was 26.9%; in test [2], 12%; in test [3], 38.2%; in [4], 21.3%; in test [5], 13.8%; in [6], 33.2%. Moreover, the growth was 11.2% in [7]; -9.72% (active) in [8]; 43.2% in [9]; 3.01% (active) in test [10]; 38.9% in test [11]; 24% in test [12]. For the same molecule, the growth was 39.4% in test [13]; -19.1% (active) in test [14]; 58% in test [15]; 70.6% in [16]; 27% in test [17]; 23.7% in [18].
`CC(C)N=C(NC(C)C)N1CC1`: the growth in test [1] was 108%; in [2], 116%; in test [3] it was 101%; in test [4], 116%; in [5], 122%; in test [6] it was 124%. The growth in [7] is 122%; in [8] it was 102%; in test [9], 105%; in [10], 128%; in test [11] it was 115%; in test [12], 112%. For the same molecule, the growth in test [13] was 113%; in test [19] it was 116%; in test [14], 104%; in test [20], 121%; in [15] it was 106%; in test [16], 104%. For the same molecule, the growth in test [17] is 111%; in test [18], 103%.
For the molecule `CCC(C)[C@H]1O[C@]2(C=C[C@@H]1C)C[C@@H]1C[C@@H](C/C=C(\C)[C@@H](OC3C[C@H](OC)C(O[C@H]4C[C@H](OC)[C@@H](O)[C@H](C)O4)[C@H](C)O3)[C@@H](C)/C=C/C=C3\CO[C@@H]4[C@H](O)C(C)=C[C@@H](C(=O)O1)[C@]34O)O2` (some centres not stated), the growth in test [1] is -6% (active); in test [2], -34.5% (active); in test [3], 6.21% (active); in test [4], 0.269% (active); in test [5], 11.4%; in test [8], -41.9% (active). Moreover, the growth in test [9] was -17.1% (active); in test [10] it was -46.7% (active); in test [11] it was 23.2%; in [12], -57.2% (active); in test [13], 10.1%; in test [19], -24.9% (active). The growth in test [14] was -26.2% (active); in test [15] it was -31.8% (active); in test [16], 16.4%; in [17] it was 0.0336% (active); in test [18], -49% (active).
As to `CNC(=O)Oc1ccccc1`, the growth is 116% in test [1]; 104% in [2]; 94.9% in [3]; 104% in test [4]; 113% in test [5]; 105% in test [6]. The growth in test [7] is 112%; in test [9] it was 102%; in test [10], 99.3%; in [11], 97%; in test [12] it was 118%; in test [13], 98.8%. Also, the growth in [19] was 120%; in [14], 120%; in test [20], 96.4%; in test [15], 101%; in test [16], 88.7%; in [17] it was 133%. The growth in test [18] was 119%.
`O=C1NC(=O)C(CN2C(=O)C3(c4ccccc42)[C@H](Cl)C(=O)N3c2ccccc2)C(=O)N1` (some centres not stated): the growth in test [1] is 66.3%; in [2], 94.8%; in [3], 77.3%; in [4], 94%; in [5], 102%; in test [6], 95.4%. Further, the growth is 65.5% in [7]; 91.5% in test [8]; 105% in test [10]; 88.6% in test [11]; 76.6% in test [12]; 69.2% in test [13]. Further, the growth was 105% in test [19]; 85.4% in test [14]; 63.1% in test [20]; 84.6% in test [15]; 97.6% in test [16]; 38.1% in test [17]. The growth in test [18] is 83.9%.
As to `Nc1cccc(CC(=O)Nc2ccc(S(=O)(=O)F)cc2)c1`, the growth in test [1] is 90.3%; in [2], 102%; in test [3], 96.5%; in test [4], 96.9%; in test [5], 110%; in test [6] it was 90%. The growth in [7] was 87.3%; in test [8], 101%; in test [9], 103%; in test [10] it was 90.7%; in [11] it was 105%; in [12] it was 125%. Also, the growth is 86.2% in test [13], 98.5% in test [15], 92.5% in [17] and 43.9% in test [18].
In the case of `CC12CCC(=O)C=C1CCC1C2CCC2(C)C(C(=O)COC(=O)Cc3ccc(N(CCCl)CCCl)cc3)CCC12` (configuration not stated), the growth in test [1] is 106%; in test [2] it was 40.5%; in [4], 93.7%; in test [5], 109%; in [6], 168%; in test [8], 74.5%. Moreover, the growth in [10] was 104%; in [11] it was 96.2%; in [12], 20.6%; in [13], 72.8%; in test [19], 69.8%; in test [14], 26.7%. Further, the growth was 46.4% in [20]; 119% in test [15]; 91% in test [16]; 89.2% in [17]; -28.3% (active) in test [18].
Consider `N#[N+]c1cnc([O-])[nH]c1=O`, for which the growth in test [1] was 105%; in test [2], 107%; in test [4], 93.9%; in test [5], 99.9%; in test [6] it was 105%; in test [8], 105%. Further, the growth in test [9] is 75.8%; in test [10] it was 108%; in test [11], 97.8%; in [12], 96.7%; in test [13] it was 39%; in test [19], 85.9%. Further, the growth in [20] was 60.2%; in test [15], 83.9%; in [16] it was 100%; in test [17], 101%.
As to `O=C(Nc1ccc(S(=O)(=O)F)cc1)Oc1ccccc1`, the growth was 93.3% in [1]; 102% in test [2]; 97.2% in test [3]; 102% in [4]; 103% in [5]; 101% in test [6]. The growth in test [7] was 95.3%; in test [8], 96.8%; in [9] it was 111%; in test [10], 110%; in [11], 97.6%; in [12], 107%. Moreover, the growth is 87% in [13]; 97.6% in [19]; 105% in test [14]; 92.3% in [20]; 102% in test [15]; 97% in [16]. The results for the growth in test [17] and in test [18] were 95.9% and 110%, respectively.
